An excerpt weighted towards active compounds, which were near 13% of everything screened.
HCMV inh = blocks human cytomegalovirus replication; activity change, negative = inhibition, % at 57.5 µM; actives 4.5% (n = 410,000); HFF cells, HCMV-luciferase reporter, 72 h; active compounds read low; in the data active means activity change below about -60%; inconclusive means no clear call, values can overlap the other calls; inactive means above about -39%
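Two compound doses tested in HFFs infected with HCMV-luciferase, MOI 1 PFU/cell, 72 h at 37C. Lysate luminescence read with OneGlo; data normalized against buffer-only and 10uM Salinomycin inhibitor controls.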
Pf growth 96h = inhibits malaria parasite growth, 96 h | P. falciparum luciferase reporter growth, 96 h | Potency, µM (doses to about 28.7 µM), inactives show at the top dose activity change, negative = inhibition, usual class: inhibitors | actives 6.9% (n = 320,000) | AID 504834; further: potency means the concentration at half of the fitted maximal effect
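P. falciparum expressing integrated firefly luciferase grown in erythrocytes (2% hematocrit, 0.05% parasitemia final) with compounds for 96 hours at 37 C, 5% CO2. Growth inhibition read as loss of luminescence after adding luciferase detection reagent.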
Pf growth 48h = P. falciparum growth inhibition at 48 hours (one generation). Potency, µM (titrated, usually from 28.7 µM), inactives show top-dose activity change, negative = inhibition, hits mostly inhibitors. actives 5.9% (n = 310,000). P. falciparum luciferase growth in erythrocytes, 48 h. AID 504832; further: potency means the concentration at half of the fitted maximal effect
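Read-out is firefly luciferase luminescence from an integrated reporter in P. falciparum, so falling signal marks reduced parasite growth. Infected erythrocytes were at 2% hematocrit and 0.1% parasitemia (final) in Albumax-supplemented RPMI 1640.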
HCV inh = HCV inhibition | actives 3.4% (n = 340,000) | Huh7.5.1 HCVcc-Cre infection, luciferase reporter, 44 h | Potency, µM (series often up to 41.8 µM), for inactives: top-dose activity change, negative = inhibition, hits mostly inhibitors; further: potency means the concentration at half of the fitted maximal effect
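Antiviral activity was scored by luciferase reporter output from cells infected with HCVcc-Cre (~0.5 moi) in presence of compound, 44 h infection period, cells seeded 1,000/well 4 h prior.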
Numbers without * were called inactive; ? = inconclusive; · = no result shown; [ ] = another dose, or the depositor's remark. Unless noted, the call rests on the fitted dose curve; in most records, active means well fitted inhibition curve with a large enough effect; inconclusive means small, poorly fitted or top-dose-only effect, or another doubt; inactive means no such curve, though single readings can be large or run the other way. On the % scale 0 is the no-effect control and ±100 the full control effect.

SMILES | HCMV inh | Pf growth 96h | Pf growth 48h | HCV inh
CCn1cc(C(=O)NCc2ccc3c(c2)OCO3)c(=O)c2cc(F)c(N3CCN(C)CC3)cc21 | -4 | 1% | ? | ?
CCCC(=NC(C)CC)C1=C(O)CC(c2ccccc2)CC1=O (centres undefined) | 7 | ? | 2.9µM* | -5%
Cc1oc2ncn(C)c(=O)c2c1C(=O)N1CCN(c2cccc(C(F)(F)F)c2)CC1 | -13 | · | · | ·
Nc1ncnc2nn(C3OC(CO)C(O)C3O)nc12 (centres undefined) | -14 | · | · | ·
CC(=O)c1c(C)[nH]c(C(=O)Nc2ccc(Cl)cc2F)c1C | 42 | 20% | 63% | -20%
COC(=O)c1cc2oc(C)cc2n1CC(=O)Nc1ccc(OC)c(OC)c1 | 8 | · | · | ·
CCCCC1(Cc2ccc(OC)c([N+](=O)[O-])c2)C(=O)N(c2ccccc2)N(c2ccccc2)C1=O | ? | ? | 1.5µM* | ?
CCC(Oc1ccc(C)cc1)C(=O)Nc1ccc(S(=O)(=O)Nc2cc(C)on2)cc1 (centres undefined) | 35 | 8.3µM* | 8% | 12%
CCOC(=O)C1=C(O)c2ccccc2C(=O)/C1=C\c1ccc(CC)cc1 | · | ? | 3.3µM* | ?
COc1ccc(NC(=O)COc2cc(C)cc(C)c2)cc1S(=O)(=O)N1CCCCC1 | -34 | ? | ? | 4µM*
COC(=O)[C@@H]1[C@@H](CO)[C@@H]2Cn3c(ccc(Br)c3=O)[C@@H]2N1CC1CCCC1 | -11 | · | · | ·
O=S(=O)(NCCOCC(F)(F)F)c1ccc2oc3ccccc3c2c1 | -38 | 0% | 12µM* | ?
COc1ccc(-c2cc(C(F)(F)F)n3nc(C(=O)NCCCN4CCOCC4)cc3n2)cc1 | -21 | ? | -17% | 11µM*
COc1cc(-c2nc(Cn3nnc(C(=O)Nc4ccccc4C)c3C)c(C)o2)cc(OC)c1OC | -38 | · | · | ·
COc1ccccc1CNC(=O)CSC1=NCCS1 | -61* | 6% | 31% | -7%
COc1cc(/C=C/C(=O)Nc2cc(S(=O)(=O)N3CCOCC3)ccc2N2CCCC2)cc(OC)c1OC | 10 | -5% | ? | ?
COc1ccc(-c2csc(NC(=O)CCNC(=O)c3ccco3)n2)cc1OC | -9 | ? | 12µM* | ?
Cc1ccc(C(c2nnnn2CS(=O)(=O)c2ccc(C)cc2)N2CCCC2)cc1 (centres undefined) | -7 | ? | -2% | -3%
O=[N+]([O-])c1ccc(-c2nc(=S)c3c(o2)CCCC3)cc1 | -101* | 90% | 16% | 19%
S=C=Nc1cccc(C2(N3CCCCC3)CCCCC2)c1 | ? | 1.7µM* | 2.6µM* | ?
Cc1c(NC(=O)c2ccc(-c3ccc(F)cc3)o2)cccc1-c1nc2ncccc2o1 | -1 | · | · | ·
CC#CC[N+](C)(C)CCCCCCCCCC | -65* | ? | 0.74µM* | ?
CC1=C(C(=O)N(C(C)C)C(C)C)CC(CC(=O)NCCCCc2ccccc2)C(=O)N1Cc1ccc(C(C)(C)C)cc1 (centres undefined) | -105* | · | · | ·
CCCCC(=O)NC(c1ccc(OC)cc1)c1ccc2cccnc2c1O (centres undefined) | -98* | · | · | ·
O=C(C1CCCN(S(=O)(=O)c2cccc3nsnc23)C1)N1CCN(c2ccccc2Cl)CC1 (centres undefined) | -13 | · | · | ·
SMILES | HCMV inh | Pf growth 96h | Pf growth 48h | HCV inh
Cc1nc(-c2ccc(S(=O)(=O)N(C)Cc3ccccc3)cc2)co1 | 13 | · | · | ·
CC(C)CCNC(=O)CN1C(=O)CCn2nc(-c3cn(C)c4ccccc34)cc21 | 17 | · | · | ·
COc1cc(OC)c(NC(=O)Nc2ccc3c(c2)N(C)C(=O)c2ccccc2S3)cc1Cl | 1 | · | · | ·
O=C(c1c(F)cccc1F)N(C1CCCCC1)C1CCCCC1 | -10 | -15% | 10µM* | -6%
COc1ccc(N(C(=O)Cn2cnc3ccccc32)C(C(=O)NC2CCCCC2)c2ccccc2)cc1 (centres undefined) | -26 | ? | 13µM* | ?
O=C(CSc1nc(=O)[nH]c2c1CCC2)NCc1ccc(F)cc1 | 9 | · | · | ·
CCCCN1C(=O)C(O)(CC(=O)c2ccco2)c2cc(Br)ccc21 (centres undefined) | -75* | -28% | -16% | 21%
Cc1ccc(Cl)cc1N1CCN(Cc2cc3c(cc2O)CCC3)CC1 | ? | 0.15µM* | · | 1%
O=C(NN(c1ccccc1)c1ccccc1)c1ccc([N+](=O)[O-])o1 | -93* | -22%[5.75 µM] | ? | ?

Screens (PubChem)
